This note sets out measurements from the supplement of paper PMC10849652.

Assay in all cases: log2 fold change, soluble protein after heating vs DMSO (PISA); higher = thermal stabilisation; K562 lysate, 10 uM; active = over 0.2 and 3.5 SD of the protein, either way, in both replicates (recomputed)
Compound in assay [1]: NCC(=O)Nc1ccc(-n2nc(C(F)(F)F)cc2-c2ccc3c(ccc4ccccc43)c2)cc1
An outline of the steps:
(§1)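 Thermal stability, expressed as log-two fold change relative to solvent controls, is given from duplicates. Crude K562 extract in PBS pH 7.4 with 1 mM MgCl2, at 1 mg/mL protein, was treated with 10 μM compound for 30 min and heated in aliquots for 3 min across 48°C-58°C. After pooling, adjustment to 0.5% NP-40 at 4°C and centrifugation at 21,000xg for 90 min, supernatant protein was measured by TMTpro 16plex LC-MS/MS with channel sums equalised.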

Compound in another assay: O=C(CCCCCCC(=O)Nc1ccccc1)NO [vorinostat]
The method, boiled down:
as §1

Compound in another assay: O=C(O)c1ccc2c(c1)nc(Nc1cccc(Cl)c1)c1ccncc12 [silmitasertib]
The method, boiled down: as §1

Compound in assay [2]: O=C1NC(=O)C(c2cnc3ccccn23)=C1c1cn2c3c(cc(F)cc13)CN(C(=O)N1CCCCC1)CC2
The method, boiled down:
as §1

Compound in a further assay: c1cn2cc(-c3ccc4cn[nH]c4c3)nc(Nc3ccc(N4CCOCC4)cc3)c2n1 [entospletinib]
The method, boiled down: as §1

The full data set covers some 8,800 targets. This sample favours those with a hit. About 0.5% of all pairs of compound and target were hits. A number with no mark means an inactive call.

UniProt O00541, sequence (O00541 whole entry, looked up): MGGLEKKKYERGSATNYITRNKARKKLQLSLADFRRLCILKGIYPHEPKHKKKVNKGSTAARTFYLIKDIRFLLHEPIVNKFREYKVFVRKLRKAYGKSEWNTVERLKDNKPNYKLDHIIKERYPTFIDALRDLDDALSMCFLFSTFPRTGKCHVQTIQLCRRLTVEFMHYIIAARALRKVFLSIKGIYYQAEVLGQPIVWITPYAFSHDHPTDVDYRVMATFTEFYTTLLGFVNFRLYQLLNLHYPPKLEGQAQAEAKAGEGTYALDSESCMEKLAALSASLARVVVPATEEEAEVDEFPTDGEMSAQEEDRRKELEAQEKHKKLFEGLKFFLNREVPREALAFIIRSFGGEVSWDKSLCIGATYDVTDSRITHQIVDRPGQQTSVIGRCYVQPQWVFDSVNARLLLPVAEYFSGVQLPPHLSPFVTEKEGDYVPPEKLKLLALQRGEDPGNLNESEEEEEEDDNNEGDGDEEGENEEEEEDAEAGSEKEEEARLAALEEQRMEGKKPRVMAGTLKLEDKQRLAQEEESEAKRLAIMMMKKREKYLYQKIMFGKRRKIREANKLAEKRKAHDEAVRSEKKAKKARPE
UniProt Q86UU1, sequence (Q86UU1 whole entry, looked up): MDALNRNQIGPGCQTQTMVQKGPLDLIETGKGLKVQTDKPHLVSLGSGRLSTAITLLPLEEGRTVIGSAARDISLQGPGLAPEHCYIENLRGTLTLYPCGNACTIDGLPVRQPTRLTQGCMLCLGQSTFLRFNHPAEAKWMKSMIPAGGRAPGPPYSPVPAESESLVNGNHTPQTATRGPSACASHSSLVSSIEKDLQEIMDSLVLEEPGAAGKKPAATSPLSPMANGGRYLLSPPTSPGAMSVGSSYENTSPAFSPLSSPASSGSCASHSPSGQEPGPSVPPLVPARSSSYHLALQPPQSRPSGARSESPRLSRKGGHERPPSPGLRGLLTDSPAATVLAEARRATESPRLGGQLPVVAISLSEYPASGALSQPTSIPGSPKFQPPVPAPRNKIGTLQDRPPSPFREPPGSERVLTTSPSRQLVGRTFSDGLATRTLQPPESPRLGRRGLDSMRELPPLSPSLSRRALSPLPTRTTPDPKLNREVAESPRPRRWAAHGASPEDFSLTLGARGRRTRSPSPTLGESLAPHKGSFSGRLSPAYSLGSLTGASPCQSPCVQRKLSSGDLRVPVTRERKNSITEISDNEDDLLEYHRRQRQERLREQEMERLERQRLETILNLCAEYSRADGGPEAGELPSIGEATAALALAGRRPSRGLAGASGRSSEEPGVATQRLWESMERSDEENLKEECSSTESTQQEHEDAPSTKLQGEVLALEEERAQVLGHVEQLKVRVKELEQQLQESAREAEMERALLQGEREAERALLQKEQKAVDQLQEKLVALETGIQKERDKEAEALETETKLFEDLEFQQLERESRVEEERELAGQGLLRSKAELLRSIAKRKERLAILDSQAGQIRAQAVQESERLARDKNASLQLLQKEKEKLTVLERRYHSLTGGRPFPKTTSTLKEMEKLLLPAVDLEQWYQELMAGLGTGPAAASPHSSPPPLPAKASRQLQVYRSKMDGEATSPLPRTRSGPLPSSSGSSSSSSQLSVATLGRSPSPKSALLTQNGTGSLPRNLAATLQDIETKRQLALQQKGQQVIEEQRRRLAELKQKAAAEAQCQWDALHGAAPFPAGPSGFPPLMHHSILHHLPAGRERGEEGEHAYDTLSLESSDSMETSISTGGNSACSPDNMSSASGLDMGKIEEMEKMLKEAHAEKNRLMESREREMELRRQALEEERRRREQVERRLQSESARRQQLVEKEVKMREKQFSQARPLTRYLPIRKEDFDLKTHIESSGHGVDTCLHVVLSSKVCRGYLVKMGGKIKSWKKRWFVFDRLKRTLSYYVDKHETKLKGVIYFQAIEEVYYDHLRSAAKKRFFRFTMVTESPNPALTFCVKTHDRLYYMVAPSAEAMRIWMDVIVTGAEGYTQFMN
UniProt Q9UMR5, sequence (Q9UMR5 whole entry, looked up): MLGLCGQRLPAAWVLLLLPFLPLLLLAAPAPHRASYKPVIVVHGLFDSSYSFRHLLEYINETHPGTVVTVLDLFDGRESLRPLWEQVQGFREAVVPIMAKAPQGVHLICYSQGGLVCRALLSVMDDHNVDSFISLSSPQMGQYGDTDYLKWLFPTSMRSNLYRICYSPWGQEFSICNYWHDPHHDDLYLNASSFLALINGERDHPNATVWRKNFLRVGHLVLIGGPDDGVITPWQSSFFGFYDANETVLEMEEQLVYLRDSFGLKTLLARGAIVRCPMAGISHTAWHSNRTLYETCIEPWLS
UniProt O94913, sequence (O94913 whole entry, looked up): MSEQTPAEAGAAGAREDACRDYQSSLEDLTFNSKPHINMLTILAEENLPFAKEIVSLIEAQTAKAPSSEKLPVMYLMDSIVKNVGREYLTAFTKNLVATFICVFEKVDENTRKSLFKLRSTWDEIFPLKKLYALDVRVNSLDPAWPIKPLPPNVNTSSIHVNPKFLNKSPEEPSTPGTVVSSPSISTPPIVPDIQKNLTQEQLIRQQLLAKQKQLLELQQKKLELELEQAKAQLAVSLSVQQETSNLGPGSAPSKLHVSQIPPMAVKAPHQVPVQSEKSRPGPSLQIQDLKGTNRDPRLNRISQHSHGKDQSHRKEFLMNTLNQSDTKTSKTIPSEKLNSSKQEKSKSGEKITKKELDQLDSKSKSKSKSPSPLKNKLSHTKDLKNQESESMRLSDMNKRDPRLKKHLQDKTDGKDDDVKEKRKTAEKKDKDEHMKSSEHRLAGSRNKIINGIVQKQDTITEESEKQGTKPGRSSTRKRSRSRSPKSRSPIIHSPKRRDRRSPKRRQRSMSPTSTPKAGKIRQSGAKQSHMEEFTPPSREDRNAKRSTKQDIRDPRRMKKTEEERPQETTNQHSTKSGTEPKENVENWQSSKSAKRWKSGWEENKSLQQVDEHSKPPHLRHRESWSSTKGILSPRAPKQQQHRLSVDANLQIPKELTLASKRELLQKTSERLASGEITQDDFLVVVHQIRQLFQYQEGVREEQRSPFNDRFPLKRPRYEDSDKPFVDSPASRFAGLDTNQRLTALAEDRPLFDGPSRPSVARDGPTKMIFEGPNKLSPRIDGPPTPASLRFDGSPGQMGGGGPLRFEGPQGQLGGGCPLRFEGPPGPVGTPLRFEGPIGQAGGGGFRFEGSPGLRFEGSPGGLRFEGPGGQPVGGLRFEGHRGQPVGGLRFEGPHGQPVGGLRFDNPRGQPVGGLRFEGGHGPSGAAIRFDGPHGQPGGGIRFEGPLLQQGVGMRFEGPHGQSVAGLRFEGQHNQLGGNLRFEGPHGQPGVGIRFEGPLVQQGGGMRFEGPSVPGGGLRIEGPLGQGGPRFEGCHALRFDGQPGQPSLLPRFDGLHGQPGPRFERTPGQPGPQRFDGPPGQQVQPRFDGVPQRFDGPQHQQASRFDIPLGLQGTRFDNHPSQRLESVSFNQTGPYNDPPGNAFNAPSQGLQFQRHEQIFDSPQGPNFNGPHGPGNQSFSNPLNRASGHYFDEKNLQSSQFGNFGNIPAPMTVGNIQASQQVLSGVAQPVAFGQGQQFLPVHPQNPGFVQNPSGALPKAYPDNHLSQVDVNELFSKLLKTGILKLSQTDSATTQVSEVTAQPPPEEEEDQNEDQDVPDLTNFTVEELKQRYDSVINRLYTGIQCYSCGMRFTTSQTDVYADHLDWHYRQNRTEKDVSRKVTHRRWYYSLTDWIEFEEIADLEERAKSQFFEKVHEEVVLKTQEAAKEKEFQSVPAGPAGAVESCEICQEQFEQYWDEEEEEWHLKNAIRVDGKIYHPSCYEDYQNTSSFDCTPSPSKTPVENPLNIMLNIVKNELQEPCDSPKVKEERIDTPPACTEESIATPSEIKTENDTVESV
UniProt Q8NAV1, sequence (Q8NAV1 whole entry, looked up): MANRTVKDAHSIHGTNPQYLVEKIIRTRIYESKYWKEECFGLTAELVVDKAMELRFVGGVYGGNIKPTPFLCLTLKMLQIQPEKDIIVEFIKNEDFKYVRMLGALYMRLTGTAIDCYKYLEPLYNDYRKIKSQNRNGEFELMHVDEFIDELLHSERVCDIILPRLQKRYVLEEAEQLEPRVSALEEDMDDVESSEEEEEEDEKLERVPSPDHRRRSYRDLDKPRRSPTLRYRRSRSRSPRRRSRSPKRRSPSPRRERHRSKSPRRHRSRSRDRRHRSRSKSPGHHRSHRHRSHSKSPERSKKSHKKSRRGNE
UniProt Q9HBH1, sequence (Q9HBH1 whole entry, looked up): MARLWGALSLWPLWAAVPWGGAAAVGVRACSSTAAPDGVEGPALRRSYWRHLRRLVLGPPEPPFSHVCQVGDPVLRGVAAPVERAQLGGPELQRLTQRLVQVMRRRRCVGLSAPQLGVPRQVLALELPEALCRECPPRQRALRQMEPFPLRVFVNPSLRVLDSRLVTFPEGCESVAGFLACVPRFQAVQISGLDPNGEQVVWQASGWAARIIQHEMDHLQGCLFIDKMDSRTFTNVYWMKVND
UniProt Q05655, sequence (Q05655 whole entry, looked up): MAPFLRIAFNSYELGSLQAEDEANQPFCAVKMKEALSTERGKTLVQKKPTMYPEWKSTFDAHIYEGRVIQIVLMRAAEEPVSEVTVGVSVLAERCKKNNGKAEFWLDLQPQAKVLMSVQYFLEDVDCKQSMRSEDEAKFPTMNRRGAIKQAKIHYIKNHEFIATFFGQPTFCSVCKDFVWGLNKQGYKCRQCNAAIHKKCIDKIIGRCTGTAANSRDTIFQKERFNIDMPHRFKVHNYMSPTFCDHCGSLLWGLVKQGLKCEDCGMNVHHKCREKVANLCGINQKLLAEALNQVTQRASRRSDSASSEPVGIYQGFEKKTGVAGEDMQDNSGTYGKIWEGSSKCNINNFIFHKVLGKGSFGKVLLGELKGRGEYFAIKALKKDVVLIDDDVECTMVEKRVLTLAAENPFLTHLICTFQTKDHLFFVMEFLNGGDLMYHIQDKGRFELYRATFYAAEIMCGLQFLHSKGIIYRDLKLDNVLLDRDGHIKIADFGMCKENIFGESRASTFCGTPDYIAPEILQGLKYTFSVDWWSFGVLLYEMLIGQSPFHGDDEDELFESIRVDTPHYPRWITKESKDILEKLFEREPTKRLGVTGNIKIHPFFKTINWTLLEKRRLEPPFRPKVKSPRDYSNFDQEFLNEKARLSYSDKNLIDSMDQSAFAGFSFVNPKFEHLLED

Take PRKCD (UniProt Q05655): the log2 fold change is 0.008 in assay [1]; -0.075 in the assay with vorinostat; -0.006 in the assay with silmitasertib; -0.005 in assay [2]; 0.019 with entospletinib.

PHLDB1 (UniProt Q86UU1): the log2 fold change in assay [1] is 0.022; with vorinostat, -0.357 (active); in the assay with silmitasertib it was 0.012; in assay [2] it was 0.128; with entospletinib, 0.008.

Consider PTPN2 (UniProt P17706), for which the log2 fold change was -0.005 in assay [1]; -0.298 (active) with vorinostat; 0.024 in the assay with silmitasertib; -0.002 in assay [2]; 0.07 with entospletinib.

Turning to PELO (UniProt Q9BRX2), the log2 fold change was 0.021 in assay [1]; -0.495 (active) with vorinostat; 0.058 with silmitasertib; 0.02 in assay [2]; 0.006 with entospletinib.

Take PTGR2 (UniProt Q8N8N7): the log2 fold change in assay [1] was -0.083; with vorinostat it was 0.656 (active); in the assay with silmitasertib, -0.002; in assay [2], 0.11; with entospletinib it was -0.005.

With PTK2 (UniProt Q05397), the log2 fold change in assay [1] was -0.017; with vorinostat, -0.137; in the assay with silmitasertib, 0; in assay [2], -0.056; with entospletinib, 0.175.

With PCLAF (UniProt Q15004), the log2 fold change in assay [1] is 0.022; with vorinostat, -0.29 (active); with silmitasertib it was -0.029; in assay [2] it was -0.025; in the assay with entospletinib it was 0.009.

Take PES1 (UniProt O00541): the log2 fold change in assay [1] was 0.03; with vorinostat, -0.193; in the assay with silmitasertib, 0.037; in assay [2], 0.014; with entospletinib it was -0.015.

In the case of PITRM1 isoform 2 (UniProt Q5JRX3), the log2 fold change in assay [1] was 0.003; with vorinostat, 0.111; in the assay with silmitasertib, 0.006; in assay [2], -0.011; with entospletinib it was 0.002.

On to PCF11 (UniProt O94913), for which the log2 fold change in assay [1] is 0.043; in the assay with vorinostat, -0.339 (active); with silmitasertib it was -0.023; in assay [2], -0.001; with entospletinib, 0.016.

With PDF (UniProt Q9HBH1), the log2 fold change is -0.095 in assay [1]; -0.232 in the assay with vorinostat; 0.044 in the assay with silmitasertib; 0 in assay [2]; -0.004 in the assay with entospletinib.

As for PRMT7 (UniProt Q9NVM4), the log2 fold change was -0.017 in assay [1]; -0.174 with vorinostat; -0.011 with silmitasertib; 0.04 in assay [2]; -0.018 with entospletinib.

PTGES2 (UniProt Q9H7Z7): the log2 fold change in assay [1] was -0.175; with vorinostat it was -0.197; in the assay with silmitasertib, 0.304; in assay [2], 0.12; with entospletinib, 0.085.

On to PRPF38A (UniProt Q8NAV1), for which the log2 fold change in assay [1] was -0.059; with vorinostat it was -0.278; with silmitasertib it was 0.03; in assay [2], 0.03; with entospletinib it was 0.055.

Take PRKCSH (UniProt K7ELL7): the log2 fold change was 0.132 in assay [1]; 0.109 with vorinostat; 0.016 in the assay with silmitasertib; 0.016 in assay [2]; -0.097 with entospletinib.

For PPT2 isoform 3 (UniProt Q9UMR5), the log2 fold change in assay [1] is 0.055; with vorinostat it was 0.398 (active); with silmitasertib it was 0.034; in assay [2] it was -0.018; with entospletinib, -0.006.

With PPM1H (UniProt Q9ULR3), the log2 fold change in assay [1] was -0.004; with vorinostat, 0.206; with silmitasertib, -0.05; in assay [2], -0.045; with entospletinib, -0.002.

Regarding PGLS (UniProt O95336), the log2 fold change in assay [1] is -0.08; with vorinostat, 0.079; with silmitasertib, -0.034; in assay [2], 0.072; with entospletinib it was 0.003.

Regarding PHKA2 (UniProt P46019), the log2 fold change in assay [1] is 0.017; in the assay with vorinostat it was -0.29 (active); in the assay with silmitasertib, 0.105; in assay [2], -0.048; with entospletinib it was -0.012.

As for PHGDH (UniProt O43175), the log2 fold change is 0.023 in assay [1]; -0.939 (active) with vorinostat; 0.031 with silmitasertib; 0.028 in assay [2]; 0.016 with entospletinib.

As to PCYT1B (UniProt Q9Y5K3), the log2 fold change was -0.03 in assay [1]; 0.064 with vorinostat; -0.062 with silmitasertib; -0.027 in assay [2]; 0.002 with entospletinib.

Take PRKD2 isoform 3 (UniProt Q9BZL6): the log2 fold change in assay [1] was -0.043; with vorinostat, -0.326 (active); in the assay with silmitasertib, 0.051; in assay [2], 0.088; with entospletinib, 0.052.

For the target PHKG2 (UniProt P15735), the log2 fold change in assay [1] is -0.029; with vorinostat it was 0.013; with silmitasertib it was 0.008; in assay [2], -0.022; with entospletinib, 0.026.

Take PPP2R5C isoform 4 (UniProt Q13362): the log2 fold change in assay [1] is 0.075; in the assay with vorinostat, 0.082; in the assay with silmitasertib, -0.067; in assay [2], 0.074; with entospletinib, -0.012.
